Laboratory results taken from PubChem BioAssay.
Results with a measured potency or affinity are listed apart. Inconclusive results are not listed. Calls of active or inactive are those of the source. Unless noted, the rule behind the calls is not given here.

Key:
[1] = RMG-1 ovarian cancer cell viability loss – cherry-pick, dose response (AID 687029;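 active = signal drop whose fitted half-maximal concentration is at most twice the top valid dose, in every test run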;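 note: cells exposed to compound for 96 hours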); settings: RMG-1 viability, CellTiterGlo ATP luminescence, 96 h; series mostly up to 35 µM
[2] = IOSE-T80 viability loss, PAX8-independent line – cell-based, cherry-pick, selectivity assay for PAX8 inhibitor project, dose response (AID 687032;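 active = fitted half-maximal concentration for viability loss no higher than twice the top valid dose, in every repeat run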;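 note: cells exposed to compound for 96 h before reading; 0% = neutral control wells and -100% = 2 µM mitoxantrone kill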); settings: CellTiterGlo ATP luminescence, 96 h; series mostly up to 35 µM
[3] = general cell-killing toxicity readout – plate reader, dry powder samples, cytotoxicity control for PAX8 inhibitor project, dose response (AID 743021); settings: cell line, non-specific cytotoxicity counter-screen; series mostly up to 35 µM
[4] = CMV-driven luciferase expression suppression in HEK293 – cell-based, luminescence, dry powder, counter-screen for Pax8 inhibitor project, dose response (AID 743020;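 active = signal-lowering compounds whose fitted half-maximal concentration is at or below twice the top tested dose in every run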;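 note: HEK293 cells stably expressing the CMV luciferase reporter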); settings: HEK293 CMV-luciferase reporter, SteadyGlo luminescence, 24 h; series mostly up to 35 µM
[5] = OVCAR8 cell viability loss – plate reader, dry powder samples, PAX8 project, dose response (AID 743197); settings: series mostly up to 35 µM
[6] = A2780 cell killing – plate reader, dry powder samples, cytotoxicity control, dose response (AID 743046); settings: A2780 ovarian cancer cytotoxicity; series mostly up to 35 µM;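 note: 0% = neutral control wells and -100% = cytotoxic reference compound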
[7] = IGROV1 cell killing – plate reader, dry powder samples, PAX8 inhibitor project, dose response (AID 743043); settings: IGROV1 ovarian cancer cell cytotoxicity; series mostly up to 35 µM;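 note: more negative means fewer viable cells or more cytotoxicity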
[8] = OVCAR-3 cell viability loss – plate reader, dry powder samples, PAX8 inhibitor project, dose response (AID 743044); settings: NIH:OVCAR-3 ovarian cancer cell viability; max activity: at 35 µM, hits give low values unless noted; series mostly up to 50 µM
[9] = toxicity toward immortalized ovarian surface epithelium – cell-based, plate reader, dry powder samples, cytotoxicity control for PAX8 inhibitor project, dose response (AID 743045); settings: IOSE-T80 ovarian epithelial cells; series mostly up to 35 µM;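 note: 0% = neutral control median and -100% = positive control median; more negative values mean more cell killing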

Measured: max activity

NC(=O)c1ccsc1NC(=O)c1ccc([N+](=O)[O-])o1
inactive: [1] | [2] | [3]

CC(=O)OC1CCC2(C)C(CCC3C4CC=C(C(C)=O)C4(C)OC(=O)CC32)C1 (centres undefined)
inactive: [1] | [2] | [3]

CCS(=O)(=O)N1Cc2ccccc2CC1C(=O)Nc1nnc(SCc2c(Cl)cccc2Cl)s1 (centres undefined)
inactive: [1] | [2] | [3]

COc1cc(/C=N/NS(=O)(=O)c2ccc(C)cc2)ccc1OCc1cccc(C(=O)O)c1
inactive: [1] | [2] | [3]

CCC1(O)C(=O)OCc2c1cc1n(c2=O)Cc2cc3c(N)cccc3nc2-1 (centres undefined)
inactive: [1] | [2] | [3]

N#Cc1cccc(-c2ccc(C3[C@@H]4CN(C(=O)C5CC5)C[C@H]3N4)cc2)c1 (some centres undefined)
inactive: [1] | [2] | [3]

Cc1cc(-n2c(SCC(=O)NCCC3=CCCCC3)nc3n[nH]c(C)c3c2=N)ccc1Cl
inactive: [1] | [2] | [3]

CC[C@@]1(O)C(=O)OCc2c1cc1n(c2=O)Cc2cc3c(N)cccc3nc2-1
inactive: [1] | [2] | [3]

CC(=O)NC(c1ccc2ccccc2c1)c1ccc2cccnc2c1O (centres undefined)
inactive: [1] | [2] | [3]

C#CCN(C[C@@H]1[C@@H](OC(=O)NCc2ccc(OC)c(OC)c2)[C@@H](OC(=O)NCc2ccc(OC)c(OC)c2)Cn2c(=O)ccc(=O)n21)S(=O)(=O)c1ccc(C)cc1
inactive: [1] | [2] | [3]

Oc1c(I)cc(I)c2cccnc12
inactive: [1] | [2] | [3]

COC(=O)c1ccccc1-c1c2ccc(=N)cc-2oc2cc(N)ccc12
inactive: [1] | [2] | [3]

C#CCN(C[C@@H]1[C@@H](OC(=O)Nc2cccs2)[C@@H](OC(=O)Nc2cccs2)Cn2c(=O)ccc(=O)n21)S(=O)(=O)c1ccc(C)cc1
inactive: [1] | [2] | [3]

N#C[C@H]1[C@@H](c2ccc(C#Cc3ccc(F)cc3)cc2)[C@H](CO)N1C(=O)Nc1ccc(F)cc1
inactive: [1] | [2] | [4] | [5]

COc1cc(-c2cnc3c(NC=O)cc(-c4ccc(C)cc4)cn23)cc(OC)c1OC
inactive: [1] | [2] | [3]

O=c1c(Cl)c(Cl)cnn1Cc1nnc(-c2ccccc2Br)o1
inactive: [1] | [2] | [3]

CC(C)(C)C(=O)Nc1ccc(NC(=O)c2ccco2)nc1
inactive: [1] | [2] | [3]

C=CCNC(=S)N/N=C(\C)c1ccccn1
inactive: [1] | [2] | [3]

COc1cc(C2C3=C(Nc4ncnn42)c2ccccc2CC3)cc(OC)c1OC (centres undefined)
inactive: [1] | [2] | [3]

COc1ccc(S(=O)(=O)N2CCCCN3[C@H](CO)[C@H](c4ccc(C#CC(C)C)cc4)[C@H]3C2)cc1
inactive: [1] | [2] | [4] | [6] | [5]

O=C(CCCN1C(=O)/C(=C\c2cccc(Br)c2)SC1=S)Nc1cccnc1
inactive: [1] | [2] | [3]

COc1cc(/C=N\NC(=O)c2ccc(-c3ccccc3)cc2)cc(OC)c1OC(C)=O
inactive: [1] | [2] | [3]

C[C@H]1CCCCO[C@H](CN(C)C(=O)Nc2ccc(C(F)(F)F)cc2)[C@@H](C)CN([C@@H](C)CO)C(=O)c2cc(NC(=O)Nc3ccc(F)cc3)ccc2O1
inactive: [7]

C[C@@H]1CCCCO[C@@H](CN(C)C(=O)Nc2ccc(F)cc2)[C@H](C)CN([C@@H](C)CO)C(=O)c2cc(NC(=O)Nc3ccc(C(F)(F)F)cc3)ccc2O1
inactive: [1] | [2] | [3] | [7] | [8] -4.11% | [9] | [6] | [5]

C[C@@H]1CCCCO[C@@H](CN(C)Cc2ccc(Cl)c(Cl)c2)[C@H](C)CN([C@@H](C)CO)C(=O)c2cc(NC(=O)Nc3ccc(C(F)(F)F)cc3)ccc2O1
inactive: [1] | [2] | [3] | [7] | [9] | [6] | [5]

C[C@@H]1CCCCO[C@H](CN(C)S(=O)(=O)c2ccc(Cl)cc2)[C@H](C)CN([C@@H](C)CO)C(=O)c2cc(N(C)C)ccc2O1
inactive: [1] | [2] | [3] | [7] | [8] 36.7% [at 16 µM, hits give low values] | [9] | [6] | [5]

C[C@@H]1CCCCO[C@H](CN(C)C(=O)Nc2ccc(C(F)(F)F)cc2)[C@@H](C)CN([C@@H](C)CO)C(=O)c2cc(NS(=O)(=O)c3ccc(F)cc3)ccc2O1
inactive: [1] | [2] | [3] | [7] | [8] 19.5% [at 4.2 µM, hits give low values] | [9] | [6]

C[C@@H]1CN([C@@H](C)CO)C(=O)c2cc(NC(=O)Nc3ccc(F)cc3)ccc2O[C@@H](C)CCCCO[C@@H]1CN(C)Cc1ccc(C(F)(F)F)cc1
inactive: [1] | [2] | [3] | [7] | [9]

N#Cc1ccc(-c2ccc(C3[C@@H]4CN(C(=O)c5ccc6c(c5)OCO6)C[C@H]3N4)cc2)cc1 (some centres undefined)
inactive: [1] | [2] | [3] | [7] | [9] | [6] | [5]

CC(C)CC#Cc1ccc2c(c1)O[C@H](CN(C)Cc1ccc(F)cc1)[C@H](C)CN([C@H](C)CO)S2(=O)=O
inactive: [1] | [2] | [3] | [7] | [8] 38.6% [at 2.1 µM, hits give low values] | [9] | [6]
